# The supplement of paper PMC4022240
# ± gives the standard deviation.
# T1: HaloTag-ATRX ADD domain (163-292)
# T1 chain: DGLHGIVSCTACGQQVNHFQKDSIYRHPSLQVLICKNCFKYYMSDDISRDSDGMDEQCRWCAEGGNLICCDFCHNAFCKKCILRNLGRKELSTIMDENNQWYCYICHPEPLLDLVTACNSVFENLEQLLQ
# Columns and labels:
# Assay in all cases: peptide microarray binding signal (635 nm), min-max normalized on array (fraction of array maximum); higher = stronger binding
# Settings in all cases: peptide region: H3 1-13
# [1] = target: T1, HaloTag-ATRX ADD domain (163-292)
# Protocol: (§1)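 Histone 13-mer peptides were synthesized as cellulose conjugates with a C-terminal 20-atom PEG linker and printed in triplicate on nitrocellulose. The sequence given is the unmodified backbone; PTMs (Kme1/2/3, Kac, Sph/Tph, Rme/Rme2a/Rme2s, Rcit) are listed in the label and the 'peptide modifications' condition. Slides were probed at 4 °C for 1 h with biotin-labelled (HQ)5-HaloTag reader fusions (ATRX-ADD, ING2-PHD) then streptavidin-Alexa647, or with rabbit histone antibodies then anti-rabbit Alexa647. The mean 635 nm signal of the triplicate spots was scaled 0-1 between the lowest and highest values on each array.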
# [2] = target: HaloTag-ING2 PHD (mouse Ing2 200-280)
# Protocol: as §1
# [3] = target: anti-H3K4me3 antibody ab8580
# Protocol: as §1
# [4] = target: anti-H3K9me3 antibody ab8898
# Protocol: as §1
# [5] = peptide modifications: H3R2me2s H3K9me3, binder concentration: 1:2,000 dilution
# [6] = peptide modifications: H3R2me2s H3K9me3, binder concentration: 1:10,000 dilution
# [7] = peptide modifications: H3R2me2s H3K9me1, binder concentration: 1:2,000 dilution
# [8] = peptide modifications: H3R2me2s H3K9me1, binder concentration: 1:10,000 dilution
# [9] = peptide modifications: H3R2me2s, binder concentration: 1:2,000 dilution
# [10] = peptide modifications: H3R2me2s, binder concentration: 1:10,000 dilution
# [11] = peptide modifications: H3R2me2s H3K9me2, binder concentration: 1:2,000 dilution
# [12] = peptide modifications: H3R2me2s H3K9me2, binder concentration: 1:10,000 dilution
# [13] = peptide modifications: H3R2me2s H3K9ac, binder concentration: 1:2,000 dilution
# [14] = peptide modifications: H3R2me2s H3K9ac, binder concentration: 1:10,000 dilution
# [15] = peptide modifications: H3R8cit H3K9me2, binder concentration: 1:2,000 dilution
# [16] = peptide modifications: H3R8cit H3K9me2, binder concentration: 1:10,000 dilution
# [17] = peptide modifications: H3R8cit H3K9me1, binder concentration: 1:2,000 dilution
# [18] = peptide modifications: H3R8cit H3K9me1, binder concentration: 1:10,000 dilution
# [19] = peptide modifications: H3R2me2s H3T6ph, binder concentration: 1:2,000 dilution
# [20] = peptide modifications: H3R2me2s H3T6ph, binder concentration: 1:10,000 dilution
# [21] = peptide modifications: H3R8cit H3K9ac, binder concentration: 1:2,000 dilution
# [22] = peptide modifications: H3R8cit H3K9ac, binder concentration: 1:10,000 dilution
# [23] = peptide modifications: H3R2me2s H3T3ph, binder concentration: 1:2,000 dilution
# [24] = peptide modifications: H3R2me2s H3T3ph, binder concentration: 1:10,000 dilution
binder,measurement,setting,value
ARTKQTARKSTGG [H3 1-13 A Rme2s T K Q T A R Kme3 S T G G],peptide microarray binding signal,"[1]; peptide modifications: H3R2me2s H3K9me3, binder concentration: 50 nM",0.172 ± 0.02
same,peptide microarray binding signal,"[1]; peptide modifications: H3R2me2s H3K9me3, binder concentration: 500 nM",0.303 ± 0.03
same,peptide microarray binding signal,"[2]; peptide modifications: H3R2me2s H3K9me3, binder concentration: 10 nM",0.0377 ± 0.0039
same,peptide microarray binding signal,"[2]; peptide modifications: H3R2me2s H3K9me3, binder concentration: 100 nM",0.0559 ± 0.0018
same,peptide microarray binding signal,[3]; [5],0.211 ± 0.015
same,peptide microarray binding signal,[3]; [6],0.14 ± 0.0028
same,peptide microarray binding signal,[4]; [5],0.81 ± 0.03
same,peptide microarray binding signal,[4]; [6],0.561 ± 0.017
ARTKQTARKSTGG [H3 1-13 A Rme2s T K Q T A R Kme S T G G],peptide microarray binding signal,"[1]; peptide modifications: H3R2me2s H3K9me1, binder concentration: 50 nM",0.0197 ± 0.00077
same,peptide microarray binding signal,"[1]; peptide modifications: H3R2me2s H3K9me1, binder concentration: 500 nM",0.03 ± 0.0016
same,peptide microarray binding signal,"[2]; peptide modifications: H3R2me2s H3K9me1, binder concentration: 10 nM",0.0236 ± 0.0023
same,peptide microarray binding signal,"[2]; peptide modifications: H3R2me2s H3K9me1, binder concentration: 100 nM",0.0288 ± 0.00047
same,peptide microarray binding signal,[3]; [7],0.0193 ± 0.003
same,peptide microarray binding signal,[3]; [8],0.0216 ± 0.0013
same,peptide microarray binding signal,[4]; [7],0.0154 ± 0.00086
same,peptide microarray binding signal,[4]; [8],0.0152 ± 0.0011
ARTKQTARKSTGG [H3 1-13 A Rme2s T K Q T A R K S T G G],peptide microarray binding signal,"[1]; peptide modifications: H3R2me2s, binder concentration: 50 nM",0.00815 ± 0.00015
same,peptide microarray binding signal,"[1]; peptide modifications: H3R2me2s, binder concentration: 500 nM",0.0158 ± 0.0003
same,peptide microarray binding signal,"[2]; peptide modifications: H3R2me2s, binder concentration: 10 nM",0.00424 ± 0.00023
same,peptide microarray binding signal,"[2]; peptide modifications: H3R2me2s, binder concentration: 100 nM",0.0168 ± 0.003
same,peptide microarray binding signal,[3]; [9],0.00153 ± 0.0002
same,peptide microarray binding signal,[3]; [10],0.000799 ± 8.3e-06
same,peptide microarray binding signal,[4]; [9],0.00178 ± 0.00012
same,peptide microarray binding signal,[4]; [10],0.00075 ± 1.6e-05
ARTKQTARKSTGG [H3 1-13 A Rme2s T K Q T A R Kme2 S T G G],peptide microarray binding signal,"[1]; peptide modifications: H3R2me2s H3K9me2, binder concentration: 50 nM",0.0159 ± 0.001
same,peptide microarray binding signal,"[1]; peptide modifications: H3R2me2s H3K9me2, binder concentration: 500 nM",0.0381 ± 0.00096
same,peptide microarray binding signal,"[2]; peptide modifications: H3R2me2s H3K9me2, binder concentration: 10 nM",0.0245 ± 0.00098
same,peptide microarray binding signal,"[2]; peptide modifications: H3R2me2s H3K9me2, binder concentration: 100 nM",0.0463 ± 0.005
same,peptide microarray binding signal,[3]; [11],0.0401 ± 0.0015
same,peptide microarray binding signal,[3]; [12],0.0397 ± 0.0042
same,peptide microarray binding signal,[4]; [11],0.0557 ± 0.0055
same,peptide microarray binding signal,[4]; [12],0.0282 ± 0.0014
ARTKQTARKSTGG [H3 1-13 A Rme2s T K Q T A R Kac S T G G],peptide microarray binding signal,"[1]; peptide modifications: H3R2me2s H3K9ac, binder concentration: 50 nM",0.0127 ± 0.00045
same,peptide microarray binding signal,"[1]; peptide modifications: H3R2me2s H3K9ac, binder concentration: 500 nM",0.0427 ± 0.0013
same,peptide microarray binding signal,"[2]; peptide modifications: H3R2me2s H3K9ac, binder concentration: 10 nM",0.0451 ± 0.0015
same,peptide microarray binding signal,"[2]; peptide modifications: H3R2me2s H3K9ac, binder concentration: 100 nM",0.0681 ± 0.0061
same,peptide microarray binding signal,[3]; [13],0.0383 ± 0.0035
same,peptide microarray binding signal,[3]; [14],0.0308 ± 0.0052
same,peptide microarray binding signal,[4]; [13],0.0163 ± 0.0031
same,peptide microarray binding signal,[4]; [14],0.00836 ± 0.00038
ARTKQTARKSTGG [H3 1-13 A R T K Q T A Rcit Kme2 S T G G],peptide microarray binding signal,"[1]; peptide modifications: H3R8cit H3K9me2, binder concentration: 50 nM",0.0517 ± 0.0042
same,peptide microarray binding signal,"[1]; peptide modifications: H3R8cit H3K9me2, binder concentration: 500 nM",0.0992 ± 0.0018
same,peptide microarray binding signal,"[2]; peptide modifications: H3R8cit H3K9me2, binder concentration: 10 nM",0.0235 ± 0.0016
same,peptide microarray binding signal,"[2]; peptide modifications: H3R8cit H3K9me2, binder concentration: 100 nM",0.0428 ± 0.011
same,peptide microarray binding signal,[3]; [15],0.00302 ± 0.00049
same,peptide microarray binding signal,[3]; [16],0.00177 ± 5e-05
same,peptide microarray binding signal,[4]; [15],0.00248 ± 0.00035
same,peptide microarray binding signal,[4]; [16],0.00277 ± 8.7e-05
ARTKQTARKSTGG [H3 1-13 A R T K Q T A Rcit Kme S T G G],peptide microarray binding signal,"[1]; peptide modifications: H3R8cit H3K9me1, binder concentration: 50 nM",0.0302 ± 0.0019
same,peptide microarray binding signal,"[1]; peptide modifications: H3R8cit H3K9me1, binder concentration: 500 nM",0.0745 ± 0.02
same,peptide microarray binding signal,"[2]; peptide modifications: H3R8cit H3K9me1, binder concentration: 10 nM",0.0223 ± 0.002
same,peptide microarray binding signal,"[2]; peptide modifications: H3R8cit H3K9me1, binder concentration: 100 nM",0.0394 ± 0.013
same,peptide microarray binding signal,[3]; [17],0.00313 ± 0.00015
same,peptide microarray binding signal,[3]; [18],0.00217 ± 9.9e-05
same,peptide microarray binding signal,[4]; [17],0.00225 ± 0.00023
same,peptide microarray binding signal,[4]; [18],0.00185 ± 5.2e-05
ARTKQTARKSTGG [H3 1-13 A Rme2s T K Q Tph A R K S T G G],peptide microarray binding signal,"[1]; peptide modifications: H3R2me2s H3T6ph, binder concentration: 50 nM",0.00476 ± 0.00012
same,peptide microarray binding signal,"[1]; peptide modifications: H3R2me2s H3T6ph, binder concentration: 500 nM",0.0109 ± 0.00039
same,peptide microarray binding signal,"[2]; peptide modifications: H3R2me2s H3T6ph, binder concentration: 10 nM",0.002745 ± 2.7e-05
same,peptide microarray binding signal,"[2]; peptide modifications: H3R2me2s H3T6ph, binder concentration: 100 nM",0.0193 ± 0.0028
same,peptide microarray binding signal,[3]; [19],0.000774 ± 1.9e-05
same,peptide microarray binding signal,[3]; [20],0.00097 ± 2e-05
same,peptide microarray binding signal,[4]; [19],0.000876 ± 2.6e-05
same,peptide microarray binding signal,[4]; [20],0.000461
ARTKQTARKSTGG [H3 1-13 A R T K Q T A Rcit Kac S T G G],peptide microarray binding signal,"[1]; peptide modifications: H3R8cit H3K9ac, binder concentration: 50 nM",0.00718 ± 9.2e-05
same,peptide microarray binding signal,"[1]; peptide modifications: H3R8cit H3K9ac, binder concentration: 500 nM",0.0143 ± 0.00071
same,peptide microarray binding signal,"[2]; peptide modifications: H3R8cit H3K9ac, binder concentration: 10 nM",0.0183 ± 0.0039
same,peptide microarray binding signal,"[2]; peptide modifications: H3R8cit H3K9ac, binder concentration: 100 nM",0.031 ± 0.01
same,peptide microarray binding signal,[3]; [21],0.0013 ± 3.1e-05
same,peptide microarray binding signal,[3]; [22],0.002 ± 0.0002
same,peptide microarray binding signal,[4]; [21],0.00239 ± 0.00033
same,peptide microarray binding signal,[4]; [22],0.00208 ± 0.00016
ARTKQTARKSTGG [H3 1-13 A Rme2s Tph K Q T A R K S T G G],peptide microarray binding signal,"[1]; peptide modifications: H3R2me2s H3T3ph, binder concentration: 50 nM",0.0063 ± 0.00015
same,peptide microarray binding signal,"[1]; peptide modifications: H3R2me2s H3T3ph, binder concentration: 500 nM",0.0137 ± 0.00078
same,peptide microarray binding signal,"[2]; peptide modifications: H3R2me2s H3T3ph, binder concentration: 10 nM",0.00424 ± 0.00025
same,peptide microarray binding signal,"[2]; peptide modifications: H3R2me2s H3T3ph, binder concentration: 100 nM",0.0153 ± 0.003
same,peptide microarray binding signal,[3]; [23],0.00264 ± 0.0012
same,peptide microarray binding signal,[3]; [24],0.00228 ± 0.00028
same,peptide microarray binding signal,[4]; [23],0.000982 ± 0.00014
same,peptide microarray binding signal,[4]; [24],0.00075 ± 1.6e-05
